Source: PubChem BioAssay AID1117306 (National Center for Advancing Translational Sciences (NCATS), 2015)
Active and inactive are the calls of the source. The call rests on the fitted dose curve.

conditions: Ebola virus entry assay, blue channel imaging

Compound	AC50	outcome
COC(=O)Nc1nc2ccc(C(=O)c3cccs3)cc2[nH]1	0.611 µM (active)	
CCCSc1ccc2nc(NC(=O)OC)[nH]c2c1		inactive
CC[C@H]1OC(=O)[C@H](C)[C@@H](O[C@H]2C[C@@](C)(OC)[C@@H](O)[C@H](C)O2)C(C)[C@@H](O[C@@H]2O[C@H](C)C[C@H](N(C)C)[C@@H]2O)[C@](C)(OC)C[C@@H](C)C(=O)[C@H](C)[C@@H](O)[C@]1(C)O (stereo not given in full)	6.85 µM (active)	
CCC1=C[C@@H]2CN(C1)Cc1c([nH]c3ccccc13)[C@@](C(=O)OC)(c1cc3c(cc1OC)N(C)[C@H]1[C@@](O)(C(=O)OC)[C@H](OC(C)=O)[C@]4(CC)C=CCN5CC[C@]31[C@@H]54)C2	0.153 µM (active)	
COC1=CC(=O)C[C@@H](C)[C@]12Oc1c(Cl)c(OC)cc(OC)c1C2=O		inactive
CCN(CC)CCNC(=O)c1c(C)[nH]c(/C=C2\C(=O)Nc3ccc(F)cc32)c1C	3.06 µM (active)	
CC[C@H]1OC(=O)[C@H](C)[C@@H](O[C@H]2C[C@@](C)(OC)[C@@H](O)[C@H](C)O2)[C@H](C)[C@@H](O[C@@H]2O[C@H](C)C[C@H](N(C)C)[C@@H]2O)[C@](C)(O)C[C@@H](C)CN(C)[C@H](C)[C@@H](O)[C@]1(C)O	4.32 µM (active)	
CN(C)CCOc1ccc(/C(=C(/CCCl)c2ccccc2)c2ccccc2)cc1	1.37 µM (active)	
NCCCC(O)(P(=O)(O)O)P(=O)(O)O		inactive
COC(=O)Nc1nc2ccc(C(=O)c3ccccc3)cc2[nH]1		inactive
